# Source: PubChem BioAssay
# Shown are actives, neighbours in structure and some others; about 6% of the full set was active somewhere.
# DRD3 antagonist: blocks the human D3 dopamine receptor | P35462 | hit rate 2.5% among 360,000 | max response, negative = inhibition, % | AID 652054 | D3R cells, DiscoveRx beta-arrestin luminescence, antagonist mode; hits give low values; in the data active means max response below about -50%; inconclusive means no clear call, values can overlap the other calls; further: on the % scale 0 is the no-effect control and ±100 the full control effect
# Target sequence (P35462 whole entry, looked up): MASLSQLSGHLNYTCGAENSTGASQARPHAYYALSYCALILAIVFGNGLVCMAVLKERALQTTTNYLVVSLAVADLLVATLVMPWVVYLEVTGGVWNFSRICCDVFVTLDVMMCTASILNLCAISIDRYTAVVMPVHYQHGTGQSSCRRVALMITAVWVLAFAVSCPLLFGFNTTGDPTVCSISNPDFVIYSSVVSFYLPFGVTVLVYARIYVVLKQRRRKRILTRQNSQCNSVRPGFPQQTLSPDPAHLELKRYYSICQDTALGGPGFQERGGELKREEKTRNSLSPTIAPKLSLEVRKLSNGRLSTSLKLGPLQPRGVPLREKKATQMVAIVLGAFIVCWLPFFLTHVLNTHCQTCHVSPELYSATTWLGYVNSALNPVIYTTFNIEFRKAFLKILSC
#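 Cells expressing the human receptor were seeded at 1500 cells/well, incubated overnight at 37 degrees C in 5% CO2, then exposed to library compounds with dopamine controls for 90 minutes at 37 degrees C before luminescent detection.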
# D1 ag: agonists of human D1 dopamine receptor; HEK293 T-REx D1 cells, calcium flux, agonist mode; activation, % at 2 µM; hit rate 1% among 360,000; in the data active means activation above about 30%; further: 0% is about no effect
#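 Tetracycline-induced HEK293 TREx D1 cells, force-coupled to calcium signalling, were dye-loaded with a no-wash calcium kit. Compound was pin-added after a 10 s baseline. Fluorescence was read kinetically at 1 cycle/s for 180 s, with calcium rises flagged as agonism.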
# DRD3 agonist: activates the human D3 dopamine receptor. D3R DiscoveRx beta-arrestin cells, luminescence, 90 min. AID 652048. max activation, %. hit rate 0.58% among 410,000; in the data active means max activation above about 30%; further: 0% is about no effect
#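 Agonist-mode cell screen: cells plated at 1500/well and incubated overnight at 37 °C, then exposed to library compounds for 90 min at 37 °C. Detection reagent was added for 30–60 min at room temperature, and luminescence was read.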
# D1 antag: blocks dopamine activation of the human D1 receptor. HEK293 TREx D1 cells, calcium flux, dopamine EC80; hits give low values. activity change, negative = inhibition, % at 10 µM. hit rate 3.2% among 360,000. AID 504652. P21728; in the data active means activity change below about -30%; further: on the % scale 0 is the no-effect control and ±100 the full control effect
#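 HEK293 T-REx cells expressing inducible, force-coupled D1 receptor; no-wash Ca dye, 30–90 min RT. Cmpd → 180 s read at 1 Hz → EC80 DA → 180 s read.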
# D1 potentiator: enhances dopamine response at the human D1 receptor | P21728 | HEK293 TREx D1 cells, calcium flux, dopamine EC20 potentiation | potentiation, % at 10 µM | hit rate 0.036% among 360,000 | AID 504651; in the data active means potentiation above about 30%; further: 0% is about no effect
# BCR signal inh: blocks chronic active B-cell receptor signaling | ABC-DLBCL IkBa-CBG/CBR reporter, luminescence ratio, 4 h | Potency, µM (doses to about 46.1 µM), for the others: at the top dose activity change, negative = inhibition, most hits filed as inhibitors | hit rate 0.05% among 340,000 | AID 493014; active means well fitted inhibition curve with a large enough effect in the signal ratio, with a control signal flat, not every such curve was filed as active; inconclusive means small, poorly fitted or top-dose-only effect, or effect the other way, or a change in a side signal; the % refers to the signal ratio;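 further: potency means the concentration at half of the fitted maximal effect; plate controls were basal doxycycline-induced cells for no effect and cells given 10 µM MG132 for full effect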
#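 Doxycycline induced both beetle luciferases in TMD8 lymphoma cells; IKK-driven degradation limits the IkappaBalpha-fused green signal, while red luminescence normalises for cell number and nonspecific effects. Compounds tested up to 46 uM, 4 hrs.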
# Numbers without * were called inactive; ? = inconclusive; . = no result shown.
SMILES,DRD3 antagonist,D1 ag,DRD3 agonist,D1 antag,D1 potentiator,BCR signal inh
Cc1cccc(N2C(=O)N(Cc3ccc(C(C)(C)C)cc3)c3ccccc3S2(=O)=O)c1,.,1.4,1.9,-47.6*,1.3,18.4%
CC(=O)c1ccc(Nc2cc(C)nc3nc(Cc4ccccc4)nn23)cc1,.,5.3,1.9,4.6,2.8,.
O=C(c1ccc2c(c1)N(Cc1ccccc1F)C(=O)c1ccccc1S2=O)N1CCCCC1 (configuration not stated),.,0.9,8.1,9.5,1.6,.
CC[C@H](C)[C@H]1CNC(=S)N1CC1CCN(CCC23CC4CC(CC(C4)C2)C3)CC1,-83.0*,.,-36.9,.,.,.
C/C=C\C=C/C(=O)Nc1cccc(C2=NOC3(C2)C[C@H](C(N)=O)N(C(=O)CC)C3)c1 (some centres not stated),-5.3,5.6,30.8*,-12.8,-0.1,?
O=C(Nc1c2c(nn1-c1ccc(Cl)cc1)CS(=O)(=O)C2)c1ccccc1F,.,-4.8,22.6,-16.0,0.5,?
Cc1ccc(-n2ncc3c(Nc4cccc(Cl)c4)ncnc32)c(C)c1,.,2.2,-14.2,-25.0,-3.6,?
CC1CCC(N2CC(=O)N(C3CCCC3)C(c3ccc(Cl)cc3)C2=O)CC1 (configuration not stated),.,-0.7,-0.5,14.4,-0.6,?
O=C(Nc1cccc(Cl)c1)NC1CCN(C2CCCCC2)C1 (configuration not stated),-103.4*,16.0,-18.2,-12.3,13.2,-0.6%
Cc1cc([N+](=O)[O-])nn1CCCC(=O)Nc1ccc(Cl)cc1Cl,-1.8,0.1,0.0,-38.5*,-6.8,0.3%
CC1=C/C(=N\OS(=O)(=O)c2ccccc2)C(C)=CC1=O,-73.4*,8.1,-0.9,-27.1,-4.5,?
Clc1ccccc1-c1nnc(SCc2nc(-c3ccccc3)no2)n1-c1ccccc1,.,5.5,6.2,2.9,-3.7,.
O=C(C1CC1)N1CCc2cc(S(=O)(=O)N3CCOCC3)ccc21,-7.8,0.1,-0.6,1.5,6.3,-13.7%
CC(=O)N1c2ccc(S(=O)(=O)NCC3CCC(C(=O)N(C)Cc4ccccc4)CC3)cc2CC1C (configuration not stated),0.5,4.5,3.9,2.1,-4.5,3.9%
CCN(CC)CCOC(=O)c1c(C)oc2ccc(O)cc12,-71.6*,2.2,-15.3,-2.7,-4.0,10.3%
CCOc1ccc2oc(=O)cc(CN3CCN(Cc4ccc(F)cc4)CC3)c2c1,.,4.6,-35.2,-12.9,-3.2,.
CCCCCc1c2c(cc(O)c1C(=O)O)OC(=O)c1c(cc(OC)cc1C(=O)CCCC)O2,9.3,11.0,2.6,-31.2*,-1.0,0.3%
CCOc1ccc(Nc2cc(C)nc3ccc(C)cc23)cc1,-5.4,.,-27.3,.,.,.
O=S(=O)(c1ccc(OCc2nc3ccccc3s2)c(Cl)c1)N1CCOCC1,-75.5*,10.9,-12.8,2.2,-6.0,10.6%
O=C1c2ccccc2C(=O)N1Nc1ccc([N+](=O)[O-])cc1[N+](=O)[O-],-75.3*,1.2,-25.2,4.0,-0.5,5.1%
c1ccc(C2CNCCc3ccccc32)cc1 (configuration not stated),-15.3,15.3,-4.8,-42.2*,-18.5,2.3%
CC1(C(=O)Nc2cnc3ccccc3c2)CCN1CCc1ccccc1 (configuration not stated),0.4,.,-1.7,.,.,.
Cc1ccc(-c2nnc(N3CCCCC3)c3ccccc23)cc1S(=O)(=O)N1CCN(C)CC1,-83.4*,-0.4,-18.0,-9.6,-6.4,2.0%
COc1ccc(NC(=O)c2oc3ccccc3c2NC(=O)c2cccc(F)c2)c(OC)c1,.,4.0,5.9,-7.5,1.0,.
Cc1ccc2c(c1)NC(=O)C(CC(=O)NCCCN1CCCCC1)O2 (configuration not stated),-13.0,2.3,-2.6,10.3,.,?
SMILES,DRD3 antagonist,D1 ag,DRD3 agonist,D1 antag,D1 potentiator,BCR signal inh
O=C(CNC(=O)c1ccc(Cl)cc1Cl)OCc1ccccc1,5.3,-0.4,-3.1,-31.9*,-4.5,4.8%
FC(F)(F)c1cnc(NNC(=S)Nc2ccccc2)c(Cl)c1,-91.7*,.,-17.3,.,.,.
Cc1ccc(C(C)C)cc1OCC(=O)N/N=C/c1ccc2c(c1)OCCO2,13.8,0.9,48.1*,-1.2,-2.5,?
Cn1c(NCC(O)c2ccccc2)nc2c1c(=O)n(Cc1ccc(Cl)c(Cl)c1)c(=O)n2C (configuration not stated),?,.,32.6*,.,.,.
CC(=O)c1ccc(NC(=O)CN(C)S(=O)(=O)c2cc3c(cc2Cl)NC(=O)CO3)cc1,.,2.6,-0.1,-21.0,-4.3,0.4%
NC(=O)C1CCN(C(=O)COc2ccc3ccccc3c2Br)CC1,-27.0,3.2,-19.2,-64.3*,-6.8,-9.1%
O=[N+]([O-])c1ccccc1OCCN1CCOCC1,-15.3,4.5,2.0,6.0,-4.2,4.4%
N/C(=N\OC(=O)c1cccc(F)c1)c1cccc([N+](=O)[O-])c1,2.4,0.7,-9.2,-10.7,-3.3,?
Cc1ccccc1CN1C(=O)c2ccccc2Sc2ccc(C(=O)OCc3ccco3)cc21,.,6.8,-9.9,13.6,0.9,.
Cc1cc(Cl)ccc1OC(C)c1nnc(N)s1 (configuration not stated),-5.5,2.6,0.9,-48.6*,-2.5,-16.9%
COc1cccc(C#CC2=CC(=O)CC(C)(C)C2)c1,-6.0,.,-9.8,.,.,.
COc1cc(OC)c2c(-c3ccccc3)cc(=O)oc2c1C(CC(=O)N1CCOCC1)c1ccc2c(c1)OCO2 (configuration not stated),14.3,4.6,4.8,-60.4*,-4.8,1.6%
CC(C)NC(=O)c1ccc(CSc2nc3ccncc3n2Cc2cccc(F)c2)cc1,.,-0.4,2.9,6.2,-0.6,.
c1ccc(CSc2snnc2-c2ccccc2)cc1,5.6,1.2,-3.2,-17.0,5.5,?
Cc1ccsc1C(=O)NCC(=O)OCc1ccccc1,-26.5,2.6,-10.0,-30.2*,-7.5,?
O=C(OCCN1CCCCC1)c1cccc(Cl)c1,-101.6*,10.2,-6.2,18.2,-0.6,2.5%
Cc1cccc(N2CCN(CC(O)COc3ccccc3Cl)CC2)c1 (configuration not stated),-75.5*,15.4,4.4,-33.2*,-9.2,?
O=C(CNC(=O)c1cccs1)NCCN1CCN(c2ccccc2F)CC1,-51.5*,1.5,-11.1,-19.3,-7.8,?
CCOC(=O)/C(C#N)=C/c1ccc(-c2ccccc2)o1,.,15.5,-17.6,1.2,-2.5,.
CCOc1cccc(Nc2nn(-c3ccc(OC(F)(F)F)cc3)nc2C(C)=O)c1,.,-0.1,-2.7,4.9,-1.8,.
